Source: PubChem (National Center for Advancing Translational Sciences (NCATS))
The full list was thinned out, with hits kept by preference.
GoLoco inh red: qHTS Assay for Inhibitors of RGS12 GoLoco Motif Activity (Red Fluorophore); Guanine nucleotide-binding protein G(i) subunit alpha-1 (Homo sapiens), P63096; Gai1:RGS12 GoLoco peptide FP, rhodamine, 10 min; Potency, µM (top dose mostly 61.6 µM), most hits filed as inhibitors; actives 0.44% (n = 230,000); AID 880, 2007; active = well fitted inhibition curve with a large enough effect, not every such curve was filed as active; inactive = no such curve, though single readings can be large or run the other way; note: nearly all actives have a fitted effect of over 30% in size
NPSR antag: qHTS Assay for Antagonists of the Neuropeptide S Receptor: cAMP Signal Transduction. AID 1461, 2008. Q6W5P4. CHO-NPSR cells, cAMP TR-FRET, antagonist mode. actives 1% (n = 220,000). Potency, µM (series often up to 38.3 µM), most hits filed as inhibitors; note: nearly all actives have a fitted effect of over 50% in size
IMPase Li inh: qHTS Assay for Identifying the Cell-Membrane Permeable IMPase Inhibitors: Potentiation with Lithium; CHO-M1 cells, IP1 TR-FRET (IP-One), carbachol + lithium; Potency, µM (top dose mostly 59.4 µM), actives largely listed as inhibitors; actives 0.35% (n = 210,000); AID 1457, 2008;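 note: IP1 builds up when IMPase is blocked and the TR-FRET signal falls; nearly all actives have a fitted effect of over 50% in size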
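Concentration–response in CHO-M1 cells, lithium-potentiated; 30 min at 37C. IP1 detected by competitive TR-FRET after 10 min lysis at RT. Hill-fitted AC50.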
Tb PFK inh-1: qHTS Assay to Find Inhibitors of T. brucei phosphofructokinase; AID 485367, 2010; Potency, µM (top dose mostly 57.5 µM), actives largely listed as inhibitors; T. brucei PFK, ADP-Glo luminescence; actives 0.17% (n = 330,000); note: nearly all actives have a fitted effect of over 60% in size
Target sequence (O15648 whole entry, looked up): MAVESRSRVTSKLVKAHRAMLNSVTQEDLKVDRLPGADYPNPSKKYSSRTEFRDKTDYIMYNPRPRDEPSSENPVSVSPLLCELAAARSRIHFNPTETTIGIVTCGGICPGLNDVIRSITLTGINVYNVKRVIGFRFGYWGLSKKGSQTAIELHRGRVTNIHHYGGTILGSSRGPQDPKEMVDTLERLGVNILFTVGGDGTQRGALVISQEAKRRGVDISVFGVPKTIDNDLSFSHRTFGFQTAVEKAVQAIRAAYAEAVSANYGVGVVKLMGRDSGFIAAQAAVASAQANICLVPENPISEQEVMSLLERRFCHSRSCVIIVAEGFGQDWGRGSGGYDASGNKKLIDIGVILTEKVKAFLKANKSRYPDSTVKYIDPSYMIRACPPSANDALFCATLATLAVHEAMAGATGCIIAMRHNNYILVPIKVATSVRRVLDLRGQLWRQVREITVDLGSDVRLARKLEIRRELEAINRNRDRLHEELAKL
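Compounds were pin-transferred as a titration series up to 57 uM into substrate buffer (0.5 mM F6P, 0.1 mM ATP, pH 8.0), then 1.25 nM PFK was added and reactions ran 45 min before ADP-Glo detection.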
MBNL1 CUG block: qHTS Assay for Inhibitors of MBNL1-poly(CUG) RNA binding. Muscleblind-like protein 1 (Homo sapiens), Q9NR56. TR-FRET MBNL1-His/biotin-(CUG)12 binding, 665/545 ratio. Potency, µM (doses to about 57.5 µM), most hits filed as inhibitors. actives 0.036% (n = 280,000). AID 2675, 2010; active = well fitted inhibition curve with a large enough effect in the signal ratio, with a control signal flat, not every such curve was filed as active; inconclusive = small, poorly fitted or top-dose-only effect, or effect the other way, or a change in a side signal; inactive = no such curve, though single readings can be large or run the other way; the % refers to the signal ratio
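Compounds (final 92 nM to 58 uM) are added to His-tagged MBNL1 and biotin-(CUG)12, then terbium anti-His antibody and streptavidin-XL665 (5 nM final). After 60 min at room temperature, the 665/545 nm ratio is read.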
Tb PFK KinaseGlo: Tb PFK orthogonal confirmatory assay using ATP depletion (Kinase-Glo Plus) as an alternative measure of Tb PFK activity: Hit Validation; shares compounds with Tb PFK inh-1; AID 504636, 2011; Potency, µM (highest dose often 57.5 µM); actives 47% (n = 1,100); Tb PFK enzyme, ATP depletion, Kinase-Glo Plus luminescence; calls by dose curve; note: nearly all actives have a fitted effect of over 60% in size
Tb PFK inh-2: Inhibitors of T. brucei phosphofructokinase: Hit Validation; actives 41% (n = 1,100); purified T. brucei PFK, ADP-Glo luminescence, 45 min; Potency, µM (highest dose often 57.5 µM), actives largely listed as inhibitors; shares compounds with Tb PFK inh-1; AID 504637, 2011; note: nearly all actives have a fitted effect of over 60% in size
Numbers stand for hits; . = inactive; ? = inconclusive; / = not tested or not shown; ! = not active in a repeat; [ ] = dose if it differs, or a comment. Unless noted, calls come from the whole dose curve; as a rule, active = well fitted curve in the direction sought with a large enough effect; inconclusive = small, poorly fitted or top-dose-only effect, or another doubt; inactive = no such curve, though single readings can be large; an effect the other way counts as inactive or inconclusive.

SMILES | GoLoco inh red | NPSR antag | IMPase Li inh | Tb PFK inh-1 | MBNL1 CUG block | Tb PFK KinaseGlo | Tb PFK inh-2
CC(=O)c1cccc(OCC(=O)N(C)CC(=O)NCc2ccco2)c1 | / | / | / | 19µM | / | 2.4µM | 2.7µM
O=C(CCNc1ccc(Cl)c(C(F)(F)F)c1)c1ccco1 | . | . | . | ? | . | ? | ?
COCCn1c(C)cc(C(=O)COC(=O)c2cc3c(s2)CCC3)c1C | . | . | . | ? | . | ? | .
CC(CS(=O)(=O)c1ccc2c(c1)NC(=O)CS2)C(=O)N1CCN(c2cccc(Cl)c2)CC1 (centres undefined) | / | / | / | 15µM | . | 21µM | 12µM
CCN(CC)c1ccc(NC2=C(Cl)C(=O)c3ccccc3C2=O)cc1 | 7.9µM | 13µM | . | ? | ? | . | .
COC(=O)C1CCN(C(=O)c2cc(-c3ccco3)nc3ccccc23)CC1 | / | / | / | 2.7µM | / | ? | .
CCOc1ccc(C(C)=O)cc1N1C(=O)C2C3C=CC(O3)C2C1=O (centres undefined) | . | . | . | ? | . | . | ?
O=C(CCNc1ccc(F)c(Cl)c1)c1ccco1 | . | . | . | ? | . | 13µM | 21µM
O=C1NO[C@H]2[C@@H]1CN[C@@H]2C(=O)O | . | / | . | / | / | / | /
O=C1c2c([N+](=O)[O-])cc([N+](=O)[O-])cc2S(=O)N1Cc1ccccc1 (centres undefined) | . | . | . | 26.9µM | ? | . | .
COc1ccccc1NS(=O)(=O)c1cc(NC(=O)c2ccc(Cl)nc2)ccc1N1CCCC1 | / | / | / | 16.9µM | / | 4.78µM | 6.01µM
O=C(NCc1ccco1)c1ccc2c(=O)n(Cc3ccco3)c(SCC(=O)N3CCCC3)nc2c1 | . | ? | . | ? | . | ? | ?
NCCOc1ccccc1Cc1ccccc1 | . | . | . | 19µM | . | ? | ?
Cc1cc(C)c2c(=O)n(CC(=O)N3CCC(N4CCCCC4)CC3)sc2n1 | . | . | . | 2.4µM | . | ? | 3µM
CC(/C=C\c1cccnc1)=C/C(=O)O | . | . | . | 15.1µM! | . | ? | 26.9µM
CNc1ccc2oc(C[C@@H]3OC4(CC[C@@H]3C)O[C@H](C(C)C(=O)c3ccc[nH]3)[C@H](C)C[C@H]4C)nc2c1C(=O)O (some centres undefined) | . | / | . | / | / | / | /
O=C(Cc1ccc(Cl)cc1)Nc1ccc(S(=O)(=O)N2CCOCC2)cc1 | / | / | / | 21µM | . | 9.5µM | 27µM
NCC(N)C(=O)c1ccccc1 (centres undefined) | . | / | . | / | / | / | /
S=C(c1ccc(Br)cc1)N1CCN(Cc2ccccc2)CC1 | . | . | . | ? | . | 8.5µM | 27µM
O=S(=O)(c1ccc(Cl)cc1)N1CCN(C2CCN(Cc3ccccc3)CC2)CC1 | . | . | . | . | . | / | /
CC(C)(COCC1CO1)COCC1CO1 (centres undefined) | . | / | . | / | / | / | /
Cc1cc(NS(=O)(=O)c2ccc(NC(=O)COc3ccc(Cl)cc3Cl)cc2)no1 | / | / | / | 2.7µM | . | 1.5µM | 1.7µM
COc1ccc(N2C(=O)/C(=C/c3cccs3)C(=O)NC2=S)cc1 | . | ? | / | . | . | / | /
O=c1ccnc(NCCc2ccccc2)[nH]1 | . | . | . | 9.5µM | . | 21µM | 27µM
CC(=O)Nc1c2sscc-2n(C)c1=O | . | / | . | / | / | / | /
SMILES | GoLoco inh red | NPSR antag | IMPase Li inh | Tb PFK inh-1 | MBNL1 CUG block | Tb PFK KinaseGlo | Tb PFK inh-2
Cc1cc(NS(=O)(=O)c2ccc(NC(=O)COc3ccc(Cl)c(C)c3)cc2)no1 | / | / | / | 12µM | . | 5.4µM | 13µM
O=C1/C(=C/c2ccco2)SC(=S)N1c1cccnc1 | . | . | / | ? | ? | 4.3µM | 7.6µM
O=C(O)CCc1nn2cc(-c3ccccc3)nc2[nH]c1=O | . | . | . | ? | . | . | .
C[C@H]1CC[C@@]2(NC1)O[C@@H]1C[C@@H]3[C@@H]4CC=C5C[C@@H](O)CC[C@]5(C)[C@@H]4CC[C@]3(C)[C@H]1[C@@H]2C | .[14.2 µM] | / | . | / | / | / | /
C[N+]1(C)CCc2cc3c(cc2C1C1OC(=O)c2c1ccc1c2OCO1)OCO3 (centres undefined) | . | . | . | / | / | / | /
CCCc1cc2c(n1Cc1ccco1)C(C)C1CN(C(=O)c3ccccc3)C(C)(C(=O)OC)C21 (centres undefined) | . | / | . | / | / | / | /
CN(C)S(=O)(=O)c1ccc(NC(=O)C2COc3ccccc3O2)cc1 (centres undefined) | . | . | . | 19µM | . | 12µM | 27µM
CC(C)OCCCNC(=S)Nc1ccc(S(N)(=O)=O)cc1 | . | . | . | 26.9µM | / | 6.75µM | 13.5µM
O=[N+]([O-])c1ccc(NCc2ccncc2)cc1 | / | / | / | 5.36µM | ? | 3.38µM | 7.57µM
CN(C)C(CNC(=O)Cc1ccc(Br)cc1)c1ccccc1 (centres undefined) | / | / | / | . | . | / | /
CCC(=O)Nc1ccc(Cl)c(Cl)c1 | . | / | . | / | / | / | /
O=C(Nc1ccc([As](=O)(O)O)cc1)Nc1cccc(Cl)c1Cl | .[14.2 µM] | / | . | / | / | / | /
C[C@H]1O[C@H](O[C@H]2[C@H](O)[C@@H](O)[C@@H](O)[C@H](O)[C@@H]2O)[C@@H](N)C[C@@H]1NC(=N)C(=O)O | . | / | . | / | / | / | /
O=C1/C(=C\c2ccccc2)C[C@@]2(O)[C@H]3Cc4ccc(O)c5c4[C@@]2(CCN3CC2CC2)[C@H]1O5 | . | / | . | / | / | / | /
O=[N+]([O-])c1ccc(CNc2ccc(F)cc2)s1 | / | / | / | 17µM | ? | 7.6µM | 9.5µM
CCN(CC)C(=O)c1ccc(NC(=O)c2ccc3c(c2)NC(=O)CS3)cc1 | / | / | / | . | / | / | /
C[C@]12CN(CC[N+](C)(C)C)C[C@]1(C)[C@@H]1CC[C@@H]2O1 | .[14.2 µM] | / | . | / | / | / | /
O=C1NC(=O)N(c2cccc(Cl)c2)C(=O)/C1=C\c1ccc(Sc2nc3ccccc3[nH]2)o1 | . | . | . | . | . | / | /
O=[N+]([O-])c1cn(Cc2ccc(Cl)cc2)cn1 | . | . | . | ? | . | ? | ?
NS(=O)(=O)c1cc(C(=O)NC2CCSc3ccccc32)ccc1Cl (centres undefined) | / | / | / | ? | . | ? | ?
S=C(NCc1ccc(Cl)cc1)Nc1ccncc1 | / | / | / | 8.49µM | . | 7.57µM | 12µM
C=C(C)Cn1c(-c2cccs2)n[nH]c1=S | . | . | . | . | ? | / | /
Cc1cccc(Cn2cc(C=O)c3ccccc32)c1 | / | / | / | . | . | / | /
O=[N+]([O-])c1ccc(NC(=S)NCc2ccc(F)cc2)cc1 | / | / | / | ? | ? | 19µM | ?
CCOC(=O)c1c(NC(=O)c2c(N)n(CCCOC)c3nc4ccccc4nc23)sc2c1CCCC2 | . | . | . | . | . | / | /
Cc1ccc(S(=O)(=O)N(C(=O)c2ccncc2)c2ccc(OC(=O)c3ccncc3)c3ccccc23)cc1 | . | . | . | 17µM | . | 2.4µM | 2.7µM
CC1C=CC(C)C(C(=O)O)C1C(=O)O (centres undefined) | . | . | . | ? | . | ? | ?
